From PubChem BioAssay (Tox21)
“And” between values parts separate entries of the source, which are not always exact repeats. Equal values may be shown once. More than one record can exist for a structure, and the calls need not agree. The source made the active and inactive calls. Where a call stands in place of a potency, no number is given. Unless noted, calls come from the whole dose curve; as a rule, active = well fitted curve in the direction sought with a large enough effect in the repeat runs; inconclusive = weak or mixed curves; inactive = no such curve, though single readings can be large; an effect the other way counts as inactive or inconclusive.

Legend:
[1] = qHTS assay to identify small molecule antagonists of the thyroid receptor (TR) signaling pathway - cell viability counter screen (AID 743064); note: nearly all actives have a fitted effect of over 50% in size; note: potency is the fitted concentration of half-maximal effect
Method in brief: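 In rat pituitary GH3.TRE-Luc reporter cells co-exposed to compound and 1 nM T3 for 23.5 h, cytotoxicity was assessed with CellTiter-Fluor in the same wells, read by fluorescence.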

[2] = qHTS assay to identify small molecule antagonists of the thyroid receptor (TR) signaling pathway (AID 743065); note: nearly all actives have a fitted effect of over 55% in size; note: potency is the fitted concentration of half-maximal effect
Method in brief: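 GH3.TRE-Luc rat pituitary cells carrying two TR response elements driving luciferase were plated for 4 h, given compound plus 1 nM T3 (final), and incubated 23.5 h at 37 C. ONE-Glo luminescence measured reporter inhibition; CellTiter-Fluor fluorescence tracked cytotoxicity.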

[3] = system: thyroid hormone receptor (rat, GH3 cells); assay: qHTS assay to identify small molecule agonists of the thyroid receptor (TR) signaling pathway (AID 743066; calls by dose curve)
[4] = qHTS assay to identify small molecule antagonists of the estrogen receptor alpha (ER-alpha) signaling pathway - cell viability counter screen (AID 743074; calls by dose curve;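 note: HEK293 cells carrying ER-alpha-UAS-bla reporter stimulated with 17beta-estradiol; nearly all actives have a fitted effect of over 45% in size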; note: potency is the fitted concentration of half-maximal effect)
[5] = qHTS assay to identify small molecule antagonists of the estrogen receptor alpha (ER-alpha) signaling pathway using the BG1 cell line - cell viability counter screen (AID 743081);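 note: compound given together with 17beta-estradiol as the ER stimulus; nearly all actives have a fitted effect of over 45% in size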; note: potency is the fitted concentration of half-maximal effect
[6] = qHTS assay to identify aromatase inhibitors - cell viability counter screen (AID 743084);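 note: cells stimulated with testosterone during compound exposure; nearly all actives have a fitted effect of over 55% in size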; note: potency is the fitted concentration of half-maximal effect
[7] = qHTS assay to identify small molecule antagonists of the peroxisome proliferator-activated receptor gamma (PPARg) signaling pathway - cell viability counter screen (AID 743194); note: nearly all actives have a fitted effect of over 55% in size; note: potency is the fitted concentration of half-maximal effect
Method in brief: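 PPARg-UAS-bla HEK293H cells were plated, rested 5 h at 37 C, then treated with compounds plus rosiglitazone (50 nM final) for 17 h at 37 C; viability was then read by CellTiter-Glo luminescence after 30 min at room temperature.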

[8] = qHTS assay for small molecule activators of the heat shock response signaling pathway - cell viability counter screen (AID 743209); note: nearly all actives have a fitted effect of over 50% in size; note: potency is the fitted concentration of half-maximal effect
Method in brief: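 Cytotoxicity counter screen run in the same wells as the heat-shock bla reporter assay: HeLa HSE-bla cells, 5 h compound exposure at 37 C, viability read by CellTiter-Glo luminescence.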

Aromatase (Homo sapiens) = Aromatase (Homo sapiens) (UniProt P11511); assay: qHTS assay to identify aromatase inhibitors (AID 743083); note: nearly all actives have a fitted effect of over 55% in size; note: potency is the fitted concentration of half-maximal effect
[9] = target: Aryl hydrocarbon receptor (Homo sapiens) (UniProt P35869); assay: qHTS assay to identify small molecule that activate the aryl hydrocarbon receptor (AhR) signaling pathway (AID 743085); note: nearly all actives have a fitted effect of over 15% in size; note: potency is the fitted concentration of half-maximal effect;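 for activation: HG2L7.5c1 human HepG2 liver cells with stably integrated DRE-driven firefly reporter; series mostly up to about 70 µM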
Method in brief: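 AhR agonist activity is inferred from enhanced light output of a DRE-controlled firefly luciferase reporter in HepG2 cells, measured with ONE-Glo following 24 h treatment at 37C.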

[10] = qHTS assay to identify small molecule that activate the aryl hydrocarbon receptor (AhR) signaling pathway - cell viability counter screen (AID 743086); note: nearly all actives have a fitted effect of over 45% in size; note: potency is the fitted concentration of half-maximal effect
Method in brief: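 HepG2-AhR-luc (HG2L7.5c1) cells, 4000/well, were preincubated 5 h at 37C, exposed to compound in qHTS format for 24 hr at 37C, then given CellTiter-Fluor for 30 min; viability was read as fluorescence in the reporter wells.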

[11] = target: Peroxisome proliferator-activated receptor gamma (Homo sapiens) (UniProt P37231); assay: qHTS assay to identify small molecule agonists of the peroxisome proliferator-activated receptor gamma (PPARg) signaling pathway (AID 743094; active = well fitted activation curve with a large enough effect in the signal ratio in the repeat runs, not every such curve was filed as active; inconclusive = weak or mixed curves, or effect the other way; inactive = no such curve, though single readings can be large or run the other way; the % refers to the signal ratio)
Method in brief: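 Agonist activity was taken from a beta-lactamase reporter (FRET substrate, 1 h at room temperature) in HEK293H cells carrying a PPARg UAS-bla construct. Compounds in DMSO were incubated 17 h at 37C after a 5 h cell pre-incubation.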

[12] = qHTS assay for small molecule agonists of the antioxidant response element (ARE) signaling pathway (AID 743202; active = well fitted activation curve with a large enough effect in the signal ratio in the repeat runs, not every such curve was filed as active; inconclusive = weak or mixed curves, or effect the other way; inactive = no such curve, though single readings can be large or run the other way; the % refers to the signal ratio)
Method in brief: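 Following a 16 h, 37 C exposure of reporter HepG2 cells (ARE-driven beta-lactamase, 2,000 cells/well) to compounds, FRET substrate was applied for 2 h at room temperature and fluorescence intensity recorded.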

[13] = qHTS assay for small molecule agonists of the antioxidant response element (ARE) signaling pathway - cell viability counter screen (AID 743203; calls by dose curve; note: nearly all actives have a fitted effect of over 55% in size; note: potency is the fitted concentration of half-maximal effect)
Method in brief: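 Viability counter screen: CellTiter-Glo luminescence, read after 30 min at room temperature, in ARE-bla HepG2 wells. Compound exposure lasted 16 h at 37C/5% CO2, following a 5 h pre-incubation of the cells after plating.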

[14] = qHTS assay for small molecule activators of the heat shock response signaling pathway (AID 743210; active = well fitted activation curve with a large enough effect in the signal ratio in the repeat runs, with a control signal flat, not every such curve was filed as active; inconclusive = weak or mixed curves; the % refers to the signal ratio; note: series mostly up to about 63 µM)
Method in brief: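 Heat shock element–beta-lactamase HeLa reporter cells; qHTS with compounds for 5 h at 37 C; detection by FRET substrate fluorescence after 2.5 h at RT.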

[15] = target: Estrogen receptor (Homo sapiens) (UniProt P03372); assay: qHTS assay to identify small molecule antagonists of the estrogen receptor alpha (ER-alpha) signaling pathway (AID 743069; active = well fitted curve in the direction sought with a large enough effect in the signal ratio in the repeat runs, not every such curve was filed as active; inconclusive = weak or mixed curves, or effect the other way; inactive = no such curve, though single readings can be large or run the other way; the % refers to the signal ratio)
Method in brief: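 A 17beta-estradiol challenge was applied right after compound transfer to ER-alpha-UAS-bla HEK293 cells previously kept in charcoal-stripped serum. Plates stood 18 hr at 37C and 5% CO2; fluorescence was read following 2 hr FRET substrate loading at room temperature.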

[16] = target: Estrogen receptor (Homo sapiens) (UniProt P03372); assay: qHTS assay to identify small molecule agonists of the estrogen receptor alpha (ER-alpha) signaling pathway (AID 743075; calls by dose curve;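 note: HEK293 GripTite cells with ER-alpha and UAS-driven beta-lactamase reporter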; note: potency is the fitted concentration of half-maximal effect)
[17] = target: Estrogen receptor (Homo sapiens) (UniProt P03372); assay: qHTS assay to identify small molecule agonists of the estrogen receptor alpha (ER-alpha) signaling pathway using the BG1 cell line (AID 743079); note: nearly all actives have a fitted effect of over 20% in size
[18] = qHTS assay to identify small molecule antagonists of the estrogen receptor alpha (ER-alpha) signaling pathway using the BG1 cell line (AID 743080; calls by dose curve;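 note: BG1 cells stimulated with 17beta-estradiol alongside compound; series mostly up to about 70 µM; nearly all actives have a fitted effect of over 25% in size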)
Method in brief: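 Luciferase inhibition measured with ONE-Glo after 30 min at RT in BG1Luc4E2 cells given test compounds and 17beta-estradiol for 21.5 h at 37 C; CellTiter-Fluor viability read in the same wells beforehand.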

[19] = target: Peroxisome proliferator-activated receptor gamma (Homo sapiens) (UniProt P37231); assay: qHTS assay to identify small molecule antagonists of the peroxisome proliferator-activated receptor gamma (PPARg) signaling pathway (AID 743191; calls by dose curve; note: series mostly up to about 63 µM; nearly all actives have a fitted effect of over 30% in size)
Method in brief: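 GeneBLAzer PPARg UAS-bla HEK293H cells carrying a UAS-driven beta-lactamase reporter were plated at 3000 cells/well, preincubated 5 h at 37C, then given compound for 17 h at 37C; LiveBLAzer B/G FRET substrate was read after 1 h at room temperature.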

Estrogen receptor (Homo sapiens), sequence (P03372 whole entry, looked up): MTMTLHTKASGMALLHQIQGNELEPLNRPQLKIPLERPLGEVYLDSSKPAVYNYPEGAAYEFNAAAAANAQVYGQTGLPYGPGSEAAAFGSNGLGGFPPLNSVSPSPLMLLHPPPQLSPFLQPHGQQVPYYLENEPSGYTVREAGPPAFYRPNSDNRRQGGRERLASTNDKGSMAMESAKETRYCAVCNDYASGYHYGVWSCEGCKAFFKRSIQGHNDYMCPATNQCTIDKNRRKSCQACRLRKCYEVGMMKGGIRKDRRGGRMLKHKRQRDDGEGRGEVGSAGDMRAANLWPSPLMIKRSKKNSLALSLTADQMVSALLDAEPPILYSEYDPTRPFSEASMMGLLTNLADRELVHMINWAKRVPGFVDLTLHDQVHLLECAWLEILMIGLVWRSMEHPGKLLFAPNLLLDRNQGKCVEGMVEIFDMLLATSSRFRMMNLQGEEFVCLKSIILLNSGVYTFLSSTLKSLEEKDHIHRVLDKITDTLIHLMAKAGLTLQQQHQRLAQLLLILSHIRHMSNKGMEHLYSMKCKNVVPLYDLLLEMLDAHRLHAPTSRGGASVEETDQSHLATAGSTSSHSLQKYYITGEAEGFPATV
Peroxisome proliferator-activated receptor gamma (Homo sapiens), sequence (P37231 whole entry, looked up): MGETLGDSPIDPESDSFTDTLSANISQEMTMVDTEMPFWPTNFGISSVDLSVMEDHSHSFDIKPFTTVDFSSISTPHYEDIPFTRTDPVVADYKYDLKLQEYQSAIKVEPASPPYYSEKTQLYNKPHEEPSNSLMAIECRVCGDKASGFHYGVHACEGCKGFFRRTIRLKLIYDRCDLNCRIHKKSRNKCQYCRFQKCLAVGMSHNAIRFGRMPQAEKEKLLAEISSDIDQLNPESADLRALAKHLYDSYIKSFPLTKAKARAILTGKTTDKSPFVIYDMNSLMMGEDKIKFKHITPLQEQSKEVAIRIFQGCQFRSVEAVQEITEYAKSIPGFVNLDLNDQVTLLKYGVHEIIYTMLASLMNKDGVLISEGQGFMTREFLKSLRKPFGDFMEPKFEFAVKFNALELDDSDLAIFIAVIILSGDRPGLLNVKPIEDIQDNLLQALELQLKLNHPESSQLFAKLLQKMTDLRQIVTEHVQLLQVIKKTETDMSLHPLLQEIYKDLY
Aryl hydrocarbon receptor (Homo sapiens), sequence (P35869 whole entry, looked up): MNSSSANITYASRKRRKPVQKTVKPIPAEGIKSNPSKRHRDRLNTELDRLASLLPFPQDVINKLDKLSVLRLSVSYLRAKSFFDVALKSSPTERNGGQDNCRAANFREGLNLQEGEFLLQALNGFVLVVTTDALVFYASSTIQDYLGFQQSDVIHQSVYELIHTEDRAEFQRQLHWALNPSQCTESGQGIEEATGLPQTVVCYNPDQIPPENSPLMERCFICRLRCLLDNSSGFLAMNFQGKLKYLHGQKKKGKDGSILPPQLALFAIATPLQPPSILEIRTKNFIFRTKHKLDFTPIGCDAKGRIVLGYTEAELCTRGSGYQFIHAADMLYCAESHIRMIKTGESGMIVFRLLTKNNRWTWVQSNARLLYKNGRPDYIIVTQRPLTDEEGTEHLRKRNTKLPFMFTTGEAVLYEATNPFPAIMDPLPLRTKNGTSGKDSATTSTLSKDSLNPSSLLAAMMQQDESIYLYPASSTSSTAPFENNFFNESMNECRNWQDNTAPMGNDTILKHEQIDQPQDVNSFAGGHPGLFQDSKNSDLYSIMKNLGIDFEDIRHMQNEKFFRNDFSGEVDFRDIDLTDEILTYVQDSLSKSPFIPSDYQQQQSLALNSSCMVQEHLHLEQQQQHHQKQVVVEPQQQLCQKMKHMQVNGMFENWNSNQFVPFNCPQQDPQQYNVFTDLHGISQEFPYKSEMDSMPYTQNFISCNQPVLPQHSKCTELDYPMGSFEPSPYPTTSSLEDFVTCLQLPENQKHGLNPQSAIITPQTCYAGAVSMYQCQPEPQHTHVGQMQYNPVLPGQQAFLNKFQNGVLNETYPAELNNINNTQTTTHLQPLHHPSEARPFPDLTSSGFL
Aromatase (Homo sapiens), sequence (P11511 whole entry, looked up): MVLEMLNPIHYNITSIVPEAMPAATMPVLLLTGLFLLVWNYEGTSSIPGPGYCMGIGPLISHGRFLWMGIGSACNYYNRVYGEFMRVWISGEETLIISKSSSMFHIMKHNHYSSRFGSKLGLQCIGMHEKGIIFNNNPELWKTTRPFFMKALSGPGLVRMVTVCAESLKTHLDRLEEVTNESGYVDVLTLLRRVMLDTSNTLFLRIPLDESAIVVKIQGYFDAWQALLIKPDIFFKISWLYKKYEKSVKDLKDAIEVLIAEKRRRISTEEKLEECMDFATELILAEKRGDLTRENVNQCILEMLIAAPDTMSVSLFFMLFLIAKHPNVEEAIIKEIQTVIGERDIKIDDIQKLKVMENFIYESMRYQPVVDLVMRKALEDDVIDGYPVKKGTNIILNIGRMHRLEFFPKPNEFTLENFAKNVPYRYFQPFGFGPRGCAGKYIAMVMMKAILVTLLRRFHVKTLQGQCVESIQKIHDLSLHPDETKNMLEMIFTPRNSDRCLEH

Row | SMILES | Potency [1] | Potency [2] | Potency [3] | Potency [4] | Potency [5] | Potency [6] | Potency [7] | Potency [8] | Potency (Aromatase (Homo sapiens)) | Potency [9] | Potency [10] | Potency [11] | Potency [12] | Potency [13] | Potency [14] | Potency [15] | Potency [16] | Potency [17] | Potency [18] | Potency [19]
1 | COc1ccc(CCN(C)CCCC(C#N)(c2ccc(OC)c(OC)c2)C(C)C)cc1OC (configuration not stated) | 23.7 µM (active) and 21.6 µM (active) | 26.6 µM (active) and 30.6 µM (active) | inactive | inactive | inactive and 30.6 µM (active) | 27.3 µM (active) | inactive | inactive |  |  |  |  |  |  |  |  |  |  |  | 
2 | CC(C)C(=O)c1c(C(C)C)nn2ccccc12 | inactive | inactive | inactive |  | inactive | inactive | inactive |  | inactive | inactive | inactive | inactive | inactive | inactive | inactive |  |  |  |  | 
3 | CCCC(=O)c1ccccc1 | inactive | inactive | inactive | inactive | inactive | inactive | inactive | inactive | inactive | inactive |  | inactive | inactive |  | inactive |  |  |  |  | 
4 | O=S(=O)(O)c1ccc2nc(-c3ccccc3)[nH]c2c1 | inactive | inactive | inactive |  | inactive | inactive | inactive |  | inactive | inactive | inactive | inactive | inactive | 20.6 µM (active) and inactive | inactive |  |  |  |  | 
5 | Cc1ccc(S(=O)(=O)Oc2ccc(N=Nc3ccc(-c4ccc(N=Nc5c(O)ccc6cc(S(=O)(=O)O)cc(S(=O)(=O)O)c56)c(C)c4)cc3C)cc2)cc1 | 27.4 µM (active) and 17.8 µM (active) | 10.9 µM (active) | inactive |  | 30.8 µM (active) and 15.9 µM (active) | 10.9 µM (active) and 10 µM (active) | inactive | inactive |  | inactive | 9.73 µM (active) and 14.1 µM (active) |  |  | inactive | inactive |  |  |  |  | 
6 | OCCOCCN1CCN(C(c2ccccc2)c2ccc(Cl)cc2)CC1 (configuration not stated) | 26.9 µM (active) | 23.7 µM (active) and 47.9 µM (active) | inactive | inactive | inactive | inactive | inactive | inactive | inactive |  |  | inactive | inactive | inactive |  |  |  |  |  | 
7 | CC[C@]1(O)C[C@@H]2CN(CCc3c([nH]c4ccccc34)[C@@](C(=O)OC)(c3cc4c(cc3OC)N(C)[C@H]3[C@@](O)(C(=O)OC)[C@H](OC(C)=O)[C@]5(CC)C=CCN6CC[C@]43[C@@H]65)C2)C1 | 188 nM (active) and 266 nM (active) | 75 nM (active) and 42.2 nM (active) |  |  | 15 µM (active) |  | inactive |  | 21.1 µM (active) | inactive | 16.8 µM (active) and 15 µM (active) |  |  | inactive | inactive |  |  |  |  | 
8 | CC(=O)C1=C(C)[C@@H]2C[C@@]3(C1)[C@H](C)CC[C@H]3C2(C)C | 63.9 µM (active) and inactive |  | inactive | inactive | inactive | inactive | inactive | inactive | inactive | inactive | inactive | inactive | inactive |  | inactive | inactive | inactive | inactive | inactive | inactive
9 | Cc1cccc2n[nH]nc12 | inactive | inactive | inactive | inactive | inactive |  | inactive | inactive |  |  | inactive |  | inactive | inactive | inactive |  |  |  |  | 
10 | [Cl][In]([Cl])[Cl] | inactive |  | inactive | inactive | inactive | inactive |  | inactive | inactive | inactive | inactive |  |  | inactive |  | inactive | inactive |  |  | 
11 | Oc1c(Cl)cc(Cl)c(Cl)c1Cc1c(O)c(Cl)cc(Cl)c1Cl | 26.6 µM (active) and 9.66 µM (active) and 24.3 µM (active) | 10.6 µM (active) and 2.43 µM (active) and 1.93 µM (active) | inactive | 24.5 µM (active) and 4.9 µM (active) | inactive | 6.09 µM (active) | 173 nM (active) and 977 nM (active) and 1.68 µM (active) | 21.8 µM (active) and 21.9 µM (active) and inactive | 10.6 µM (active) and 5.43 µM (active) and 6.11 µM (active) | inactive | inactive |  |  | 24.3 µM (active) and 8.63 µM (active) and 8.41 µM (active) |  |  |  |  |  | 
12 | CCn1c2ccccc2c2cc(N)ccc21 | inactive |  | inactive | inactive | inactive | inactive | inactive | inactive | inactive | 9.59 µM (active) and 9.69 µM (active) and 3.06 µM (active) | inactive | inactive | inactive | inactive |  | inactive | 48.5 µM [inconclusive] (active) and inactive | inactive | inactive | inactive
13 | Cc1cc(Cc2cc(C)cc(C(C)(C)C)c2O)c(O)c(C(C)(C)C)c1 | 15.4 µM (active) and 12.2 µM (active) | 6.89 µM (active) and 8.63 µM (active) | inactive | 22 µM (active) and 24.5 µM (active) | 68.9 µM (active) | 54.8 µM (active) and 61.1 µM (active) | 12.4 µM (active) and 11 µM (active) | 11 µM (active) and 13.8 µM (active) | 30.8 µM (active) and 48.6 µM (active) | inactive | inactive |  |  | 17.3 µM (active) and 27.3 µM (active) |  |  |  |  |  | 
